# Measured values from paper PMC7862700, “An all-to-all approach to the identification of sequence-specific readers for epigenetic DNA modifications on cytosine”.
# How the values were obtained:
# Assay in all cases: DAPPL (digital affinity profiling via proximity ligation, sequencing); 10 mM Tris-HCl pH 7.5, 50 mM NaCl, 1 mM DTT, 4% glycerol, room temperature, 30 min; GST-TFs on glutathione beads, 16-mer random dsDNA library, 0.1% formaldehyde crosslink after washing; high values mean tight binding
# [1] = target: T1, FLI1 (Homo sapiens, UniProt Q01543 1-452); conditions: protein: recombinant; tags: N-terminal GST; dsDNA, one strand shown
# T1 sequence: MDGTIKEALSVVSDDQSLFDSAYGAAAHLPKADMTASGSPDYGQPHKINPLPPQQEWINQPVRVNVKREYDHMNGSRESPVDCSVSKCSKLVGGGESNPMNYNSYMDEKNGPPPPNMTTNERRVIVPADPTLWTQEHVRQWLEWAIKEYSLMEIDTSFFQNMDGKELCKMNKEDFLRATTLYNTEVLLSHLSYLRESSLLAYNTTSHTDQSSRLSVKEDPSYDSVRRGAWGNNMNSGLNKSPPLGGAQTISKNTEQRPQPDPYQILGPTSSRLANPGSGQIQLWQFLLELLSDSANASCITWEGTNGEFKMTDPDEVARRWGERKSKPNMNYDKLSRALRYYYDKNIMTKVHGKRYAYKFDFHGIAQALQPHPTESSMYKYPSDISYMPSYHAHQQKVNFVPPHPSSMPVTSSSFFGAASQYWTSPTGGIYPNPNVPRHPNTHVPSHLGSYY
# How it was run: (§1)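 Pools were built from human transcription factors expressed in yeast as GST fusions, captured on glutathione beads and DNA-barcoded, along with a tag-only sample. Incubation with 200 nmole of a 16-mer random double-stranded DNA library lasted 30 min at room temperature in Tris/NaCl/DTT/glycerol buffer, and was followed by washing, 0.1% formaldehyde crosslinking, proximity ligation, PCR amplification and Illumina NextSeq500 sequencing. Binding signal is the quotient of each hexamer's read frequency for a factor and its frequency for the tag-only sample.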
# [2] = target: T2, ELK1 (Homo sapiens, UniProt P19419 1-428); conditions: protein: recombinant; tags: N-terminal GST; dsDNA, one strand shown
# T2 sequence: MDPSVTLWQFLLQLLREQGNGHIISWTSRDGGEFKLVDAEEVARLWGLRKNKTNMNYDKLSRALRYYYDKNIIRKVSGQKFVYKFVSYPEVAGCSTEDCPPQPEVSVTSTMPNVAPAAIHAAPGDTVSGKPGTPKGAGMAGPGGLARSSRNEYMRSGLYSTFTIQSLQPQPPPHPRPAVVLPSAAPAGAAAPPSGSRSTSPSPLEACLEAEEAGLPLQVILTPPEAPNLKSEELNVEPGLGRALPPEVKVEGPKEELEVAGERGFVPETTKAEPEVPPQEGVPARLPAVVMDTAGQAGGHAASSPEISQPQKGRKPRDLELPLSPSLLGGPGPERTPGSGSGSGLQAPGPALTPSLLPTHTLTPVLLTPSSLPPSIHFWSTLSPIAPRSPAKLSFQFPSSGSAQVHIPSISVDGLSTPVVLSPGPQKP
# How it was run: as §1
# [3] = target: T3, GABPA (Homo sapiens, UniProt Q06546 1-454); conditions: protein: recombinant; tags: N-terminal GST; dsDNA, one strand shown
# T3 sequence: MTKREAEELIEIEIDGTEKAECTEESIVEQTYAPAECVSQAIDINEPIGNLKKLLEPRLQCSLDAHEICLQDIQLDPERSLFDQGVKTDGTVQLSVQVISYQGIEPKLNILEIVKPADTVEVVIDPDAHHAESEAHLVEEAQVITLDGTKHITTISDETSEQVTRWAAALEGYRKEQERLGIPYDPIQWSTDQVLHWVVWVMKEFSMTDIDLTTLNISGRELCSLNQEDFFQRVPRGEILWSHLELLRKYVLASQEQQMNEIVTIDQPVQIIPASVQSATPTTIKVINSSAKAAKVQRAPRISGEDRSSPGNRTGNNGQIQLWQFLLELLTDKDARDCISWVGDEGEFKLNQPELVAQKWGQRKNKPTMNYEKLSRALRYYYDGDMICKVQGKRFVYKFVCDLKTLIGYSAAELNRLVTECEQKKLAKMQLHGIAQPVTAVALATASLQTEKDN
# How it was run: as §1
# [4] = target: T4, ERG (Homo sapiens, UniProt P11308 1-479); conditions: protein: recombinant; tags: N-terminal GST; dsDNA, one strand shown
# T4 sequence: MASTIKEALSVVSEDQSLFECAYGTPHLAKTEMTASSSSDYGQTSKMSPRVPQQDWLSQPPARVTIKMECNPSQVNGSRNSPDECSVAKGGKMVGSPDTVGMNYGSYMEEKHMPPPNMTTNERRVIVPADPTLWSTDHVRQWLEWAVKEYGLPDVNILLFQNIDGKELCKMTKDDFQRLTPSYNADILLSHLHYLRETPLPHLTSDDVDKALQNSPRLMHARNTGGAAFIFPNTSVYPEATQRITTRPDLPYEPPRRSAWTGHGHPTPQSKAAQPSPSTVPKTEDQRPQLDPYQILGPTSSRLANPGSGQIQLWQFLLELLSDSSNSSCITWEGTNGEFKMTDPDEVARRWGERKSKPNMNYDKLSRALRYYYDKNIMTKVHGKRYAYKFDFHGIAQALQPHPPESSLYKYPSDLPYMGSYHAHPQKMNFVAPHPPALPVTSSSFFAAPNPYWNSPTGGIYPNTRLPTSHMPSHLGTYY
# How it was run: as §1
# [5] = target: ELF1 (Homo sapiens, UniProt P32519 1-619); conditions: protein: recombinant; tags: N-terminal GST; dsDNA, one strand shown
# Sequence of ELF1 (P32519 whole entry): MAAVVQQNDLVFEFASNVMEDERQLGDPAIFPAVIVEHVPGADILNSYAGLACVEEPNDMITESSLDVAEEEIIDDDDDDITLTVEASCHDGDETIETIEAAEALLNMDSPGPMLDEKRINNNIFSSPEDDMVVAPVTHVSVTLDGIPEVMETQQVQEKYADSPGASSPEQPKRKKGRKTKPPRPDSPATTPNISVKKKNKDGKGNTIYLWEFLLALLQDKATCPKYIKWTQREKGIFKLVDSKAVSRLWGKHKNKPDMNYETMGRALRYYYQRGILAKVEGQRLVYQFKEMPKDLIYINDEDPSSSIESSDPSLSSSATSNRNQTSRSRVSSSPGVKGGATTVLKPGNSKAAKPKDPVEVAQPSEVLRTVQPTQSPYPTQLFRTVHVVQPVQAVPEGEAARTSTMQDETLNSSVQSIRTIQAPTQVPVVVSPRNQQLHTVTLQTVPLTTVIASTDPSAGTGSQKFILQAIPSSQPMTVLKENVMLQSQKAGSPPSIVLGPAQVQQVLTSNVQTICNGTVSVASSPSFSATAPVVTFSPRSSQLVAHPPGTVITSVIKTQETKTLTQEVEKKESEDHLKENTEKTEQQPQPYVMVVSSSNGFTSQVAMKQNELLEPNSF
# How it was run: as §1
# [6] = target: T5, EHF (Homo sapiens, UniProt Q9NZC4 1-300); conditions: protein: recombinant; tags: N-terminal GST; dsDNA, one strand shown
# T5 sequence: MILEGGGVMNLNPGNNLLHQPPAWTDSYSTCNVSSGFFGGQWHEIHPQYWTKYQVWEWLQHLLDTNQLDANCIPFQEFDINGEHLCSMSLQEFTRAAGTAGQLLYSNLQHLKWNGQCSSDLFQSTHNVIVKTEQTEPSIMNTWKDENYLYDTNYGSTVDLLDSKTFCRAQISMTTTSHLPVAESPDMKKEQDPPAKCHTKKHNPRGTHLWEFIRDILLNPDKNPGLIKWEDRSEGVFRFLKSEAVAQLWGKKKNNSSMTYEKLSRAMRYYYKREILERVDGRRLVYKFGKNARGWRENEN
# How it was run: as §1
# [7] = target: SPI1 (Homo sapiens, UniProt P17947 1-270); conditions: protein: recombinant; tags: N-terminal GST; dsDNA, one strand shown
# How it was run: as §1
# [8] = target: SPIB (Homo sapiens, UniProt Q01892 1-262); conditions: protein: recombinant; tags: N-terminal GST; dsDNA, one strand shown
# Sequence of SPIB (Q01892 whole entry): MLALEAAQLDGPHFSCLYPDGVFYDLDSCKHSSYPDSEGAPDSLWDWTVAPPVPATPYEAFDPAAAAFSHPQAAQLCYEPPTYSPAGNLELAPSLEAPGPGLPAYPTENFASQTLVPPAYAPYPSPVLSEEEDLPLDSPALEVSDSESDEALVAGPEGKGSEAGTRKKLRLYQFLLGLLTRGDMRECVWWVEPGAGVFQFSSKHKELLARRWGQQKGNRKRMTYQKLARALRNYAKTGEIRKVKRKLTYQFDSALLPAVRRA
# How it was run: as §1
# [9] = target: T6, ELK3 (Homo sapiens, UniProt P41970 1-407); conditions: protein: recombinant; tags: N-terminal GST; dsDNA, one strand shown
# T6 sequence: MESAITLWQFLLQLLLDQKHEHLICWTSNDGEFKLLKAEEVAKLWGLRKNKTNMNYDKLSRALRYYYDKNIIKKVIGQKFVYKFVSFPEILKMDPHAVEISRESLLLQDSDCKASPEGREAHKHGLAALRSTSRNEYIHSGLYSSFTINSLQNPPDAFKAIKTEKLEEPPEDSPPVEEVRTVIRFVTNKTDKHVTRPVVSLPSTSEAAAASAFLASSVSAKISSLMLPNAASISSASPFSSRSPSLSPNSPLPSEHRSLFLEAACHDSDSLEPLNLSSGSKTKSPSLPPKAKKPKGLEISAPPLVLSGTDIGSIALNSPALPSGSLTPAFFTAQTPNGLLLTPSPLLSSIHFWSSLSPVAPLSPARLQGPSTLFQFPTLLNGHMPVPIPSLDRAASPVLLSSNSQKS
# How it was run: as §1
# [10] = target: T7, FEV (Homo sapiens, UniProt Q99581 1-238); conditions: protein: recombinant; tags: N-terminal GST; dsDNA, one strand shown
# T7 sequence: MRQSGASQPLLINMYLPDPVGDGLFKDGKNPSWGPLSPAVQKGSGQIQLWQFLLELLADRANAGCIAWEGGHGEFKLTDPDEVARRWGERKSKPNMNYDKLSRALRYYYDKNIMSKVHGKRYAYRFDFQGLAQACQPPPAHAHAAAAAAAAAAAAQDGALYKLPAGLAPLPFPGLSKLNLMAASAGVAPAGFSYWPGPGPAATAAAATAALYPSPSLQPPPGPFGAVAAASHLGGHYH
# How it was run: as §1
# [11] = target: ETV5 (Homo sapiens, UniProt P41161 1-510); conditions: protein: recombinant; tags: N-terminal GST; dsDNA, one strand shown
# Sequence of ETV5 (P41161 whole entry): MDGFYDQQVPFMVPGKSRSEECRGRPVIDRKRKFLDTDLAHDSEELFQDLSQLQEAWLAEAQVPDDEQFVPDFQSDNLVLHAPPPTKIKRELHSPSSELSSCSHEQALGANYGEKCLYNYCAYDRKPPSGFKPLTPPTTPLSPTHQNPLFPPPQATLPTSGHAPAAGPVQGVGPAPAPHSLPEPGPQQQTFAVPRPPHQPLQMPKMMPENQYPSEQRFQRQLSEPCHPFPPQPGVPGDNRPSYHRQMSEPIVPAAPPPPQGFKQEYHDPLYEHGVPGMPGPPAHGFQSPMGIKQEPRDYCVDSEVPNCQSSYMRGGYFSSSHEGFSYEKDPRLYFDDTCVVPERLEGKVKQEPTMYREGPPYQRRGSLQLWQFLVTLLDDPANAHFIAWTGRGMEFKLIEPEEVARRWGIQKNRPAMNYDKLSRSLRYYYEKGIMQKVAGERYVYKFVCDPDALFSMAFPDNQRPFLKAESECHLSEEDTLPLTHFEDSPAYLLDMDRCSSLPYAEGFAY
# How it was run: as §1
# [12] = target: HSF1 (Homo sapiens, UniProt Q00613 1-529); conditions: protein: recombinant; tags: N-terminal GST; chain copies: 3; dsDNA, one strand shown
# Sequence of HSF1 (Q00613 whole entry): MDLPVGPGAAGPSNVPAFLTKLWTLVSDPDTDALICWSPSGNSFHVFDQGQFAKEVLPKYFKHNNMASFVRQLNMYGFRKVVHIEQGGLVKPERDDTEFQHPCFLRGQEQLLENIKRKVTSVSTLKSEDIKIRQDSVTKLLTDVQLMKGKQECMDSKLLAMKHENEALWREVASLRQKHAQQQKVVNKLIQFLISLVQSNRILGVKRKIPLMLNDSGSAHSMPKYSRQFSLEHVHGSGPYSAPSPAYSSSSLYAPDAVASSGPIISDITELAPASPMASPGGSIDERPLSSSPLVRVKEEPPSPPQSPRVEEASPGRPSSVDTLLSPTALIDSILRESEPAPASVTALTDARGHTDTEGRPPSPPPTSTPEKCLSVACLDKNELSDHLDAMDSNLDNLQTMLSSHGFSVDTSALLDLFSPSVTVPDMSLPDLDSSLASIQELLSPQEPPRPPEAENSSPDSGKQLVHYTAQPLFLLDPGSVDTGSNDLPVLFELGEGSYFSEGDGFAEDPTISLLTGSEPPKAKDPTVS
# How it was run: as §1
# [13] = target: T8, SPIC (Homo sapiens, UniProt Q8N5J4 1-248); conditions: protein: recombinant; tags: N-terminal GST; dsDNA, one strand shown
# T8 sequence: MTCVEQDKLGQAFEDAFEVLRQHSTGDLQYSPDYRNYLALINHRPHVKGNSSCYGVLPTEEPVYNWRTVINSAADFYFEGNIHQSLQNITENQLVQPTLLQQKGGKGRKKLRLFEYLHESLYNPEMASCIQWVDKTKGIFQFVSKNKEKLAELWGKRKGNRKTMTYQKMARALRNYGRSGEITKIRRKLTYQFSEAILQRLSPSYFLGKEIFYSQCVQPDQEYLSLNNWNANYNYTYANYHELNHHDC
# How it was run: as §1
# [14] = target: ELF4 (Homo sapiens, UniProt Q99607 1-663); conditions: protein: recombinant; tags: N-terminal GST; dsDNA, one strand shown
# Sequence of ELF4 (Q99607 whole entry): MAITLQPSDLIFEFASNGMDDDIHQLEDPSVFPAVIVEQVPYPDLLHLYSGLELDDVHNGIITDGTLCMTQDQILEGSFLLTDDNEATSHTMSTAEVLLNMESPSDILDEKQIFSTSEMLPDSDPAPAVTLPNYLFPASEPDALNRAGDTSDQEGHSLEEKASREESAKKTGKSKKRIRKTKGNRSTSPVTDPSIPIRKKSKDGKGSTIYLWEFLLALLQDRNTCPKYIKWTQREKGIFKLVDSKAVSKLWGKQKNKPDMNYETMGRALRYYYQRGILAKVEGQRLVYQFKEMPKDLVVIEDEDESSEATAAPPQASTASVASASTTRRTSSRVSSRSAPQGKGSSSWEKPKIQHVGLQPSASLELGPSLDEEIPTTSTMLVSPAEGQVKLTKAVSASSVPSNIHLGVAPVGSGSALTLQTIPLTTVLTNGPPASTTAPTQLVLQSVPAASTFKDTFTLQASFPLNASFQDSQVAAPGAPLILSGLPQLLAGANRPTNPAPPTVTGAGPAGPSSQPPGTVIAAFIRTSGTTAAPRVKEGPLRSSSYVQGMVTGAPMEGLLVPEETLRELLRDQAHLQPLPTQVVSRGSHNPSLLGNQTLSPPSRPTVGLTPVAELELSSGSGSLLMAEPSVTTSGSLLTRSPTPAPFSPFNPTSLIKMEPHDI
# How it was run: as §1
# [15] = target: T9, ELK4 (Homo sapiens, UniProt P28324-2 1-405); conditions: protein: recombinant; tags: N-terminal GST; dsDNA, one strand shown
# T9 sequence: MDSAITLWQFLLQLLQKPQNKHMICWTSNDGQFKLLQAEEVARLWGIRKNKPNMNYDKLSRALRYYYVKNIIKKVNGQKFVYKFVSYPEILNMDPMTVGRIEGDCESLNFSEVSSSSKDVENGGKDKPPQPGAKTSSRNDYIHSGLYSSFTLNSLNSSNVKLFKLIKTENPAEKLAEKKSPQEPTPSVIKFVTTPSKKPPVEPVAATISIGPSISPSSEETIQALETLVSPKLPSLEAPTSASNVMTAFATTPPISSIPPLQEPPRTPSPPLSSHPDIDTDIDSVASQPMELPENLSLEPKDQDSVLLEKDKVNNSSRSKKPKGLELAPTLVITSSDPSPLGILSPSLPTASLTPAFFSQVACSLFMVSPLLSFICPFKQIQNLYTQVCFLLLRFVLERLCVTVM
# How it was run: as §1
# [16] = target: T10, ETV2 (Homo sapiens, UniProt O00321 1-342); conditions: protein: recombinant; tags: N-terminal GST; dsDNA, one strand shown
# T10 sequence: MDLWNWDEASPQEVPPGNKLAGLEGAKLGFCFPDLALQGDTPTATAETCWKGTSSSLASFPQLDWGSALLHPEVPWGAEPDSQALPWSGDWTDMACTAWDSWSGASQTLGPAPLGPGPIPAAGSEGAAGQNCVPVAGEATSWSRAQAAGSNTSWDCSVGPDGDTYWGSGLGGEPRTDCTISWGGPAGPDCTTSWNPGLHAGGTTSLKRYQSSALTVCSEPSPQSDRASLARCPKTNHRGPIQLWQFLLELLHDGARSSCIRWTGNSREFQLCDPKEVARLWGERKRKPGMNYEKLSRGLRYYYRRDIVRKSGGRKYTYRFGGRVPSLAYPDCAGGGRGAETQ
# How it was run: as §1
# [17] = target: T11, ELF3 (Homo sapiens, UniProt P78545 1-371); conditions: protein: recombinant; tags: N-terminal GST; dsDNA, one strand shown
# T11 sequence: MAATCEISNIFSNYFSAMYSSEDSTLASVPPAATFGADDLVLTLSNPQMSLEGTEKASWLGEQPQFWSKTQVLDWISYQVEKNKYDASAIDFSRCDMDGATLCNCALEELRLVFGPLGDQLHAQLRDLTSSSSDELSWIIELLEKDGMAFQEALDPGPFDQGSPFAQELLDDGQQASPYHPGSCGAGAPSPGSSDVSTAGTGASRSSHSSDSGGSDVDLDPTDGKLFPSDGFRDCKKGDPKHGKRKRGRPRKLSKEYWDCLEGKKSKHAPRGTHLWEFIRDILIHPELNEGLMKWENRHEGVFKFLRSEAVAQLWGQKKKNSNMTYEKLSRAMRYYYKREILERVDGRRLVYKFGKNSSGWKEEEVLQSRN
# How it was run: as §1
# [18] = target: CRX (Homo sapiens, UniProt O43186 1-299); conditions: protein: recombinant; tags: N-terminal GST; dsDNA, one strand shown
# Sequence of CRX (O43186 whole entry): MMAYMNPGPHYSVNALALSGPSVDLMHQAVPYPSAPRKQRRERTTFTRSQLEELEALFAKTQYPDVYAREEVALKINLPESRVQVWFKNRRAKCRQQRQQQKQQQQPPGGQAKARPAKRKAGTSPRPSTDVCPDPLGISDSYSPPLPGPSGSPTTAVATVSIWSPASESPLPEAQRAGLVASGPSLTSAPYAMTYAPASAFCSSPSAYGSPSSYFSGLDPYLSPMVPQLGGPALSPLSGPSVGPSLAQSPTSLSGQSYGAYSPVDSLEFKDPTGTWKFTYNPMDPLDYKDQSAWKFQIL
# How it was run: as §1
# [19] = target: ETV1 (Homo sapiens, UniProt P50549 1-477); conditions: protein: recombinant; tags: N-terminal GST; dsDNA, one strand shown
# Sequence of ETV1 (P50549 whole entry): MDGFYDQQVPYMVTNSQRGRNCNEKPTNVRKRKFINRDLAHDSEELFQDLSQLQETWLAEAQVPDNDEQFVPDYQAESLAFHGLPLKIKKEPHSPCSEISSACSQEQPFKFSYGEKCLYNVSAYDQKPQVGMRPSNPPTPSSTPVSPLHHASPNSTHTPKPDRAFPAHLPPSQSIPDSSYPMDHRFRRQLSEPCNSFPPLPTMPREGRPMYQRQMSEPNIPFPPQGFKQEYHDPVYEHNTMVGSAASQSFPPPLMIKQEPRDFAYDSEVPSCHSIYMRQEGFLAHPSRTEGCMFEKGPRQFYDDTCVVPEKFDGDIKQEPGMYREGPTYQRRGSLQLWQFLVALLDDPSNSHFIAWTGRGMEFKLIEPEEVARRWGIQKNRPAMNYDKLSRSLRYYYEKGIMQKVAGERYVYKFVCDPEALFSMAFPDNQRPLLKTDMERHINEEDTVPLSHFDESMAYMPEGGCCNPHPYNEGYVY
# How it was run: as §1
sequence,measurement,setting,value
TCCGAT,binding signal,[1],"1.32 fold enrichment (6-mer frequency, TF over GST control)"
same,binding signal,[2],"1.37 fold enrichment (6-mer frequency, TF over GST control)"
same,binding signal,[3],"1.17 fold enrichment (6-mer frequency, TF over GST control)"
same,binding signal,[4],"1.51 fold enrichment (6-mer frequency, TF over GST control)"
same,binding signal,[5],"1.27 fold enrichment (6-mer frequency, TF over GST control)"
same,binding signal,[6],"1.36 fold enrichment (6-mer frequency, TF over GST control)"
same,binding signal,[7],"1.29 fold enrichment (6-mer frequency, TF over GST control)"
same,binding signal,[8],"1.24 fold enrichment (6-mer frequency, TF over GST control)"
same,binding signal,[9],"1.27 fold enrichment (6-mer frequency, TF over GST control)"
same,binding signal,[10],"1.41 fold enrichment (6-mer frequency, TF over GST control)"
same,binding signal,[11],"1.3 fold enrichment (6-mer frequency, TF over GST control)"
same,binding signal,[12],"1.42 fold enrichment (6-mer frequency, TF over GST control)"
same,binding signal,[13],"1.25 fold enrichment (6-mer frequency, TF over GST control)"
same,binding signal,[14],"1.22 fold enrichment (6-mer frequency, TF over GST control)"
same,binding signal,[15],"1.25 fold enrichment (6-mer frequency, TF over GST control)"
same,binding signal,[16],"1.15 fold enrichment (6-mer frequency, TF over GST control)"
same,binding signal,[17],"1.23 fold enrichment (6-mer frequency, TF over GST control)"
same,binding signal,[18],"1.94 fold enrichment (6-mer frequency, TF over GST control)"
same,binding signal,[19],"1.3 fold enrichment (6-mer frequency, TF over GST control)"
